In PubChem BioAssay AID1159580 (chemical genetic matrix, 2015):
Among all 5,500 compounds or so, about 2,000 (36%) were called active. Inconclusive results (about 18%) are left out. No stated cut-off is given here; in the data, active means normalized growth mostly below about 0.91 (no sharp cut-off); inconclusive means no clear call, values can overlap the other calls; inactive means mostly above about 0.92. The list shows a part of the results.

Experiment: chemical genetic growth profiling, strain panel (AID 1159580);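 further: tested at 20 µM; growth read once vehicle control cultures reached saturation at 30 °C; 1 = growth at the plate median or of vehicle wells; lower values mean less growth of the strain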
Details: growth OD

Measured: normalized growth

NC(=O)N1c2ccccc2CC(=O)c2ccccc21
inactive: S. cerevisiae deletion strains, locus YKL009W, strain mrt4, active compounds read low 1.01 | S. cerevisiae deletion strains, locus YKL068W, active compounds read low 0.994 | S. cerevisiae deletion strains, locus YKL085W, strain MDH1 (second series), active compounds read low 1.02 | S. cerevisiae deletion strains, locus YKL085W, strain MDH1, active compounds read low 1.02 | S. cerevisiae deletion strains, locus YKL160W, strain elf1, active compounds read low 1.05 | S. cerevisiae deletion strains, locus YKL190W, strain CNB1, active compounds read low 1 | S. cerevisiae deletion strains, locus YKR001C, strain vps1, active compounds read low 0.969 | S. cerevisiae deletion strains, locus YKR026C, strain gcn3, active compounds read low 0.972 | S. cerevisiae deletion strains, locus YKR091W, strain srl3, active compounds read low 0.989 | S. cerevisiae deletion strains, locus YLL001W, strain dnm1, active compounds read low 0.969 | S. cerevisiae deletion strains, locus YLL026W, active compounds read low 0.988 | S. cerevisiae deletion strains, locus YLL041C, strain sdh2, active compounds read low 0.982 | S. cerevisiae deletion strains, locus YLR027C, strain aat2, active compounds read low 0.999 | S. cerevisiae deletion strains, locus YLR039C, strain RIC1, active compounds read low 0.972 | S. cerevisiae deletion strains, locus YLR058C, strain SHM2, active compounds read low 0.988 | S. cerevisiae deletion strains, locus YLR102C, strain apc9, active compounds read low 0.979 | S. cerevisiae deletion strains, locus YLR113W, strain HOG1, active compounds read low 0.96 | S. cerevisiae deletion strains, locus YLR221C, strain rsa3, active compounds read low 0.962 | S. cerevisiae deletion strains, locus YLR258W, strain gsy2, active compounds read low 1.01 | S. cerevisiae deletion strains, locus YLR262C, strain YPT6 (second series), active compounds read low 1.01 | S. cerevisiae deletion strains, locus YLR262C, strain YPT6, active compounds read low 1.01 | S. cerevisiae deletion strains, locus YLR268W, strain sec22, active compounds read low 1 | S. cerevisiae deletion strains, locus YLR320W, strain mms22, active compounds read low 0.945 | S. cerevisiae deletion strains, locus YLR330W, strain CHS5, active compounds read low 0.989 | S. cerevisiae deletion strains, locus YLR342W, strain FKS1 (second series), active compounds read low 0.949 | S. cerevisiae deletion strains, locus YLR342W, strain FKS1, active compounds read low 0.998 | S. cerevisiae deletion strains, locus YLR357W, strain rsc2, active compounds read low 0.993 | S. cerevisiae deletion strains, locus YLR370C, strain arc18, active compounds read low 1 | S. cerevisiae deletion strains, locus YLR371W, strain rom2, active compounds read low 0.969 | S. cerevisiae deletion strains, locus YLR384C, strain iki3, active compounds read low 0.983 | S. cerevisiae deletion strains, locus YLR418C, strain cdc73, active compounds read low 1.01 | S. cerevisiae deletion strains, locus YML016C, strain PPZ1, active compounds read low 0.985 | S. cerevisiae deletion strains, locus YML032C, strain rad52, active compounds read low 0.96 | S. cerevisiae deletion strains, locus YML120C, strain ndi1, active compounds read low 0.949 | S. cerevisiae deletion strains, locus YML124C, strain tub3, active compounds read low 0.979 | S. cerevisiae deletion strains, locus YMR058W, strain fet3, active compounds read low 0.978 | S. cerevisiae deletion strains, locus YMR078C, strain ctf18, active compounds read low 0.973 | S. cerevisiae deletion strains, locus YMR125W, strain sto1, active compounds read low 0.971 | S. cerevisiae deletion strains, locus YMR129W, active compounds read low 0.992 | S. cerevisiae deletion strains, locus YMR205C, strain PFK2, active compounds read low 0.96 | S. cerevisiae deletion strains, locus YMR223W, strain ubp8, active compounds read low 0.962 | S. cerevisiae deletion strains, locus YMR231W, strain pep5, active compounds read low 0.971 | S. cerevisiae deletion strains, locus YMR263W, strain SAP30, active compounds read low 1.02 | S. cerevisiae deletion strains, locus YMR307W, strain GAS1, active compounds read low 0.881 | S. cerevisiae deletion strains, locus YNL067W, strain RPL9B, active compounds read low 1.02 | S. cerevisiae deletion strains, locus YNL071W, strain lat1, active compounds read low 0.979 | S. cerevisiae deletion strains, locus YNL128W, strain TEP1, active compounds read low 1.01 | S. cerevisiae deletion strains, locus YNL153C, strain GIM3, active compounds read low 1.02 | S. cerevisiae deletion strains, locus YNL183C, strain NPR1, active compounds read low 0.943 | S. cerevisiae deletion strains, locus YNL209W, strain ssb2, active compounds read low 0.988 | S. cerevisiae deletion strains, locus YNL233W, strain BNI4, active compounds read low 1 | S. cerevisiae deletion strains, locus YNL248C, strain rpa49, active compounds read low 0.997 | S. cerevisiae deletion strains, locus YNL250W, strain rad50, active compounds read low 0.99 | S. cerevisiae deletion strains, locus YNL271C, strain bni1, active compounds read low 0.974 | S. cerevisiae deletion strains, locus YNL298W, strain CLA4, active compounds read low 0.974 | S. cerevisiae deletion strains, locus YNL307C, strain MCK1, active compounds read low 0.96 | S. cerevisiae deletion strains, locus YNL322C, strain KRE1 (second series), active compounds read low 0.986 | S. cerevisiae deletion strains, locus YNL322C, strain KRE1, active compounds read low 0.998 | S. cerevisiae deletion strains, locus YNR049C, strain mso1, active compounds read low 0.991 | S. cerevisiae deletion strains, locus YNR052C, strain pop2, active compounds read low 0.962 | S. cerevisiae deletion strains, locus YOL006C, strain TOP1, active compounds read low 1.03 | S. cerevisiae deletion strains, locus YOL012C, strain htz1 0.873 | S. cerevisiae deletion strains, locus YOL147C, strain pex11, active compounds read low 0.991 | S. cerevisiae deletion strains, locus YOR001W, strain rrp6, active compounds read low 0.949 | S. cerevisiae deletion strains, locus YOR061W, strain CKA2, active compounds read low 0.994 | S. cerevisiae deletion strains, locus YOR069W, strain VPS5, active compounds read low 0.975 | S. cerevisiae deletion strains, locus YOR070C, strain gyp1, active compounds read low 1 | S. cerevisiae deletion strains, locus YOR080W, strain dia2, active compounds read low 1 | S. cerevisiae deletion strains, locus YOR083W, strain WHI5, active compounds read low 0.99 | S. cerevisiae deletion strains, locus YOR106W, strain vam3, active compounds read low 1.03 | S. cerevisiae deletion strains, locus YOR136W, strain idh2, active compounds read low 0.98 | S. cerevisiae deletion strains, locus YOR144C, strain elg1, active compounds read low 0.986 | S. cerevisiae deletion strains, locus YOR184W, strain ser1, active compounds read low 0.951 | S. cerevisiae deletion strains, locus YOR231W, strain MKK1, active compounds read low 0.999 | S. cerevisiae deletion strains, locus YOR265W, strain rbl2, active compounds read low 0.996 | S. cerevisiae deletion strains, locus YOR270C, strain vph1, active compounds read low 0.929 | S. cerevisiae deletion strains, locus YOR290C, strain snf2, active compounds read low 1.02 | S. cerevisiae deletion strains, locus YOR316C, strain cot1, active compounds read low 0.983 | S. cerevisiae deletion strains, locus YPL051W, strain arl3, active compounds read low 1.04 | S. cerevisiae deletion strains, locus YPL055C, strain LGE1, active compounds read low 1.03 | S. cerevisiae deletion strains, locus YPL078C, strain atp4, active compounds read low 1.01 | S. cerevisiae deletion strains, locus YPL106C, strain sse1, active compounds read low 1.01 | S. cerevisiae deletion strains, locus YPL240C, strain hsp82, active compounds read low 0.986 | S. cerevisiae deletion strains, locus YPL241C, strain CIN2, active compounds read low 0.996 | S. cerevisiae deletion strains, locus YPL256C, strain CLN2, active compounds read low 0.992 | S. cerevisiae deletion strains, locus YPR119W, strain clb2, active compounds read low 0.997 | S. cerevisiae deletion strains, locus YPR141C, strain kar3, active compounds read low 0.987 | S. cerevisiae deletion strains, locus YPR163C, strain tif3, active compounds read low 0.983 | S. cerevisiae deletion strains, locus YPR167C, strain met16, active compounds read low 0.979 | S. cerevisiae deletion strains, strain wtn01, active compounds read low 0.999 | S. cerevisiae strains, strain wild type, active compounds read low 0.989
